HPGD inh = qHTS Assay for Inhibitors of HPGD (15-Hydroxyprostaglandin Dehydrogenase); AID 894, 2007; hit rate 4.3% among 150,000; purified HPGD, NADH fluorescence kinetic, PGE2 substrate; Potency, µM, most hits filed as inhibitors; active = well fitted inhibition curve with a large enough effect, not every such curve was filed as active; inconclusive = small, poorly fitted or top-dose-only effect, or another doubt; inactive = no such curve, though single readings can be large or run the other way
Target sequence (P15428 whole entry, looked up): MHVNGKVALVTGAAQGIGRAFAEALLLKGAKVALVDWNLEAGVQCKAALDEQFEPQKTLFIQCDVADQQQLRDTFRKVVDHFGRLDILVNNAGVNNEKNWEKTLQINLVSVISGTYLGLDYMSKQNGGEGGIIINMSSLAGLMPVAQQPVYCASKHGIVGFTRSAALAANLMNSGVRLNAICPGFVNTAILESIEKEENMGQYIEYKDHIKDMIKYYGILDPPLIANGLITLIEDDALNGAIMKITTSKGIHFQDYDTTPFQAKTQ
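NADH formation kinetics: reaction with 30 uM PGE2 and 1 mM NAD+ (final), 20 nM enzyme, Tris-HCl pH 8 with Tween 20, after 15 min compound preincubation at room temperature. Fluorescence change, last versus first of five reads.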
Tau fluor cs = Counterscreen qHTS for Inhibitors of Tau Fibril Formation, Fluorescence Polarization; AID 1463, 2008; tau K18 P301L Alexa594 fluorescence, heparin fibrillization; Potency, µM (titrated, usually from 57.7 µM); hit rate 0.93% among 280,000; also: nearly all actives have a fitted effect of over 55% in size
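Human K18 P301L tau (15 uM unlabeled plus 0.24 uM Alexa 594-labeled, final) in 100 mM sodium acetate pH 7 was mixed with compound and 20 uM heparin and incubated 6 hr at 37 C.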
Tau fibril ThT = qHTS for Inhibitors of Tau Fibril Formation, Thioflavin T Binding. Potency, µM (titrated, usually from 57.4 µM), actives largely listed as inhibitors. Microtubule-associated protein tau (Homo sapiens), P10636. recombinant tau K18 P301L (four-repeat tau fragment), heparin-induced fibrillization, ThT fluorescence. AID 1460, 2008. hit rate 2.1% among 270,000; also: nearly all actives have a fitted effect of over 55% in size
Target sequence (P10636 561-689 P618L limits assumed): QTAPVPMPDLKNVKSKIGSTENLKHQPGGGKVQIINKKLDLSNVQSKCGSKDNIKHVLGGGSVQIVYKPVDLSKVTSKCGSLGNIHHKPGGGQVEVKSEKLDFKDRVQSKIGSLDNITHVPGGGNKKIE
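In this qHTS, human K18 P301L tau is incubated with compound and heparin for 6 hr at 37 C, and Thioflavin T fluorescence then reports fibril load.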
ALDH1A1 inh = qHTS Assay for Inhibitors of Aldehyde Dehydrogenase 1 (ALDH1A1). AID 1030, 2008. hit rate 7.3% among 220,000. Potency, µM (titrated, usually from 75.3 µM), actives largely listed as inhibitors. Purified ALDH1A1, NADH fluorescence, propionaldehyde substrate. Aldehyde dehydrogenase 1A1 (Homo sapiens), P00352; active = well fitted inhibition curve with a large enough effect, not every such curve was filed as active; inconclusive = small, poorly fitted or top-dose-only effect, or another doubt; inactive = no such curve, though single readings can be large or run the other way
KDM4E inh = qHTS Assay for Inhibitors of Human Jumonji Domain Containing 2E (JMJD2E); JMJD2E catalytic domain, FDH-coupled NADH fluorescence (FDH is formaldehyde dehydrogenase); Lysine-specific demethylase 4E (Homo sapiens), B2RXH2; hit rate 1.6% among 230,000; Potency, µM (titrated, usually from 57.1 µM), usual class: inhibitors; active = well fitted inhibition curve with a large enough effect, not every such curve was filed as active; inconclusive = small, poorly fitted or top-dose-only effect, or another doubt; inactive = no such curve, though single readings can be large or run the other way; also: nearly all actives have a fitted effect of over 50% in size
Tau FP inhib = qHTS for Inhibitors of Tau Fibril Formation, Fluorescence Polarization. Microtubule-associated protein tau (Homo sapiens), P10636. K18 P301L tau heparin fibrillization, Alexa594 FP, 6 h. Potency, µM (highest dose often 57.7 µM), usual class: inhibitors. hit rate 0.39% among 280,000. AID 1468, 2008; also: nearly all actives have a fitted effect of over 55% in size
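Human tau K18 […] P301L fragment, 15 uM unlabeled plus 0.24 uM Alexa 594-labeled tau (final), with compound and 20 uM heparin in 100 mM sodium acetate pH 7; 6 hr at 37 C, then Alexa 594 FP read.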
Numbers stand for hits; – = inactive; ? = inconclusive; · = no result given; ! = not confirmed by another sample; [ ] = dose if it differs, or a comment. Compounds with a hit are over-represented: about 9.9% of the library has one in this group of screens. Unless noted, calls follow the shape of the dose curve; as a rule, active = well fitted curve in the direction sought with a large enough effect; inconclusive = small, poorly fitted or top-dose-only effect, or another doubt; inactive = no such curve, though single readings can be large; an effect the other way counts as inactive or inconclusive.

SMILES	HPGD inh	Tau fluor cs	Tau fibril ThT	ALDH1A1 inh	KDM4E inh	Tau FP inhib
CCCCCCC(=O)N/N=C/c1c(O)n(CCCC)c(=S)[nH]c1=O	·	–	?	–	18µM	–
CCOc1ccc(-c2nc3ccc(-c4nc5ccc(N6CCN(C)CC6)cc5[nH]4)cc3[nH]2)cc1	·	?	2.8µM	?	·	–
CNc1ccc2oc(C[C@H]3O[C@@]4(CC[C@H]3C)O[C@H]([C@H](C)C(=O)c3ccc[nH]3)[C@H](C)C[C@H]4C)nc2c1C(=O)O	?	?	?	?	?	–
c1ccc(CCN2CCOCC2)nc1	–	·	·	–[13.5 µM]	·	·
Cc1cc(S(=O)(=O)NC(C)C)ccc1OCC(=O)N1CCN(Cc2ccc3c(c2)OCO3)CC1	–	–	–	–	–	–
O=C1NC(=O)N(CCc2ccc(F)cc2)C(=O)/C1=C\C=C\c1ccccc1	·	–	28µM	1.6µM	–	?
CC(=NCCO)c1c(O)n(C2CCCCC2)c(=O)[nH]c1=O	–	–	–	?	–	–
C=CCN1C(=O)/C(=C\c2ccc(N3CCOCC3)o2)C(=O)NC1=S	–	–	?	18µM	–	–
COc1ccc(-c2n(-c3ccccn3)c3ccccc3[n+]2-c2ccccn2)cc1	·	–	–	·	?	–
CN(C)c1ccc(C(=O)c2ccc(N(C)C)cc2)cc1	?	–	?	28µM	–	–
c1ccc(Nc2ccc(Nc3ccccc3)cc2)cc1	–	·	·	?	·	·
O=C(c1cc(-c2cccnc2)nc2ccc(Cl)cc12)N1CCC2(CC1)OCCO2	–	–	–	7.1µM	–	–
CN(C)c1ccccc1	–	·	·	–	·	·
Cn1c(O)c(/C=N/NC(=O)c2ccncc2)c(=O)n(C)c1=S	·	–	–	·	32µM	–
CC(=O)C1C2c3ccccc3OC1(C)N=c1s/c(=C/c3cn(C)nc3C)c(=O)n12 (configuration not stated)	28µM	–	–	10µM	–	–
Cc1ccc(C)c(N2CCN(c3ncnc4onc(C)c34)CC2)c1	·	–	?	·	·	–
CCNCCC1(CC)C(=O)NC(=O)NC1=O	–	·	·	–[13.5 µM]	·	·
COc1ccc(-c2noc(CN3C(=O)c4ccccc4C3=O)n2)cc1	20µM	–	–	–	–	–
Cc1ccc(S(=O)(=O)CC(C)(O)C(=O)Nc2cccc(C(F)(F)F)c2)cc1 (configuration not stated)	–	–	–	–	–	–
C=C(C)c1ccccc1 (tested in a mixture with another compound)	–	·	·	–[13.5 µM]	·	·
O=[N+]([O-])c1ccc(O)c([N+](=O)[O-])c1	–	–	–	?	–	–
COc1ccc(CCn2c(O)c(/C=N/NC(=O)c3ccncc3)c(=O)[nH]c2=O)cc1OC	?	–	?	?	10µM	–
C=C1C(=O)O[C@@H]2C[C@@H](C)[C@@H]3C4OC4C(=O)[C@@]3(C)[C@@H](O)[C@H]12 (some centres not stated)	·	–	13µM	·	–	7.9µM
O=[N+]([O-])c1cccc(CN2CCN(Cc3ccc(Cl)cc3)CC2)c1	·	–	–	?	28µM	?
CN(C)c1ccc2c(c1)N=C(c1ccco1)OP2(=S)N1CCOCC1 (configuration not stated)	18µM	–	?	8.9µM	–	–
SMILES	HPGD inh	Tau fluor cs	Tau fibril ThT	ALDH1A1 inh	KDM4E inh	Tau FP inhib
O=Nc1ccc(Nc2ccccc2)cc1	–	·	·	0.063µM	·	·
O=c1[nH]c(=O)n(Cc2ccc(F)cc2)c(O)c1C=NCc1cccnc1	16µM	–	–	–	–	–
CN1C(=O)C(=Cc2ccc(N3CCOCC3)o2)C(=O)N(C)C1=S	·	–	?	–	–	–
ClC(Br)Br	–	·	·	–	·	·
Cc1ccc2nc(N3CCN(C)CC3)[nH]c2c1	–	–	–	–	–	–
COCCn1c(SCc2ccccc2Cl)nc2c1c(=O)[nH]c(=O)n2C	?	–	–	14µM	–	–
CCc1ccccc1N1C(=O)N(Cc2ccccc2C)c2ccccc2S1(=O)=O	·	–	–	·	·	?
O=[N+]([O-])O[C@H]1CO[C@H]2[C@@H]1OC[C@H]2O	–	?	–	–	·	–
NC1CCC(CC2CCC(N)CC2)CC1 (configuration not stated)	–	·	·	–	·	·
CN(C)S(=O)(=O)c1ccc(Cl)c(NC(=O)COC(=O)CN2C(=O)C3CCCCC3C2=O)c1 (configuration not stated)	·	–	–	?	–	–
C=CCN1C(=O)NC(=O)/C(=C/C=C/c2ccccc2)C1=O	·	–	28µM	14µM	–	?
c1c[nH]cn1	–	·	·	?	·	·
N=C(N)SCc1ccc(Cl)c2ccccc12 (tested in a mixture with another compound)	4.5µM!	·	·	–[13.5 µM]	·	·
O=C1CC(N2CC=C(c3ccccc3)CC2)C(=O)N1c1ccc(F)cc1 (configuration not stated)	–	–	?	?	?	–
C/C(=N\Nc1ccccc1)c1c(O)n(Cc2ccccc2)c(=O)[nH]c1=O	28µM	–	–	–	–	–
CN(C)CCCNc1c2c(nc3ccc(Cl)cc13)CCCC2	–	·	·	–[13.5 µM]	·	·
Cc1cc(C)cc(N2C(=O)NC(=O)/C(=C/c3cccn3-c3ccc(Cl)cc3)C2=O)c1	4µM	–	?	–	–	–
Cc1ccc2c(c1)C1CN(C)CCC1N2C(=O)c1ccc(Br)o1 (configuration not stated)	–	–	–	22µM	–	–
ClCC(Cl)CCl	–	·	·	–	·	·
CCCOc1ccc(N2C(=O)CC(N3CC=C(c4ccccc4)CC3)C2=O)cc1 (configuration not stated)	·	–	32µM	10µM	–	?
CCC(=Nc1ccc(OC)cc1OC)c1c(O)n(C2CCCCC2)c(=O)[nH]c1=O	28µM	–	–	?	?	–
CC(=Nc1c(C)n(C)n(-c2ccccc2)c1=O)c1c(O)n(Cc2ccccc2)c(=O)[nH]c1=O	20µM	–	–	–	–	–
CN(C)c1ccc(/C=C2\CCCN=C2c2cccnc2)cc1	–	–	?	?	?	–
NC[C@@H](Cc1ccccc1)P(=O)(O)O	–	·	·	–[13.5 µM]	·	·
CCCCCOC(=O)c1ccccc1C(=O)OCCCCC	–	·	·	–	·	·
CCN1C(=O)C(=Cc2ccc(N3CCOCC3)o2)C(=O)N(CC)C1=S	·	–	18µM	·	–	–
COC(=O)C1C2c3ccccc3OC1(C)N=c1s/c(=C/c3cnn(C)c3)c(=O)n12 (configuration not stated)	–	–	–	–	–	–
C[C@H](N)Cc1c[nH]c2ccc(OCc3cccs3)cc12	–	–	–	–	–	–
N[C@H](Cc1ccc2oc3cc(=O)c4ccccc4c-3nc2c1)C(=O)O	–	·	·	?	·	·
